Laboratory results reported in PubChem BioAssay (EPA / NIEHS).
Several values for one entry are separate records, joined by “and”; a condition that tells them apart may be missing. Equal values may be shown once. Results filed as inconclusive are left out. A structure can be active in one record and inactive in another. Activity calls are given as the source filed them. How the source made its calls, unless noted: active means hit-call score of the fitted dose curve at least 0.9, where 1 is the maximum; inconclusive means response in the unintended direction; inactive means score below 0.9.

Assays:
[1] = system: zebrafish Estrogen Receptor (ER2a), gene 317734; experiment: ATG_zfER2a_XSP2: Attagene TRANS-FACTORIAL Multi-Species (XSP2) HepG2 Assay for zebrafish Estrogen Receptor (ER2a) (AID 2283818);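 further: hits raise reporter mRNA so AC50 reflects activation of zebrafish ER2a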
Method in brief: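 Multiplexed trans-reporter readout: RT-PCR then capillary electrophoresis of reporter transcripts after 24 h compound treatment. Human HepG2 carries transfected zebrafish ER2a-Gal4 chimera; 3 nM 6-alpha-fluorotestosterone plus 1.5 nM norgestrel present. Induction scored against DMSO.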

[2] = system: chicken Androgen Receptor (AR), gene 422165; experiment: ATG_chAR_XSP2: Attagene TRANS-FACTORIAL Multi-Species (XSP2) HepG2 Assay for chicken Androgen Receptor (AR) (AID 2283819);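 further: hits raise reporter mRNA above DMSO so potency is for activation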
Method in brief: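 Readout is reporter mRNA induction via RT-PCR/capillary electrophoresis after 24 h chemical exposure, positive direction relative to DMSO. Transiently transfected HepG2 express chimeric chicken AR–GAL4; AR stimulated by 3 nM 6-alpha-fluorotestosterone and 1.5 nM norgestrel.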

[3] = system: frog Estrogen Receptor (ER), gene 398734; experiment: ATG_frER1_XSP2: Attagene TRANS-FACTORIAL Multi-Species (XSP2) HepG2 Assay for frog Estrogen Receptor (ER) (AID 2283821);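 further: hits raise reporter mRNA above DMSO baseline so potency means agonist or activator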
Method in brief: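 HepG2 cells transiently transfected with multiplexed GAL4-UAS reporter units expressing chimeric NR-Gal4 proteins (TRANS format) were dosed for 24 h. Reporter mRNA was quantified by RT-PCR, FAM primer extension, HpaI digestion and capillary electrophoresis; gain of signal relative to DMSO.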

[4] = system: zebrafish Estrogen Receptor (ER2b), gene 317733; experiment: ATG_zfER2b_XSP2: Attagene TRANS-FACTORIAL Multi-Species (XSP2) HepG2 Assay for zebrafish Estrogen Receptor (ER2b) (AID 2283823);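 further: fitted upward as reporter gain over DMSO so potency reflects activation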
Method in brief: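 Reporter transcripts quantified by RT-PCR, fluorescent labelling and capillary electrophoresis after 24 h dosing of transfected HepG2 expressing zebrafish ER2b-GAL4 fusion. Medium contained 3 nM 6-alpha-fluorotestosterone plus 1.5 nM norgestrel; DMSO baseline.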

[5] = biological target: Estrogen receptor (Homo sapiens) (UniProt P03372); experiment: ATG_hERa_XSP2: Attagene TRANS-FACTORIAL Multi-Species (XSP2) HepG2 Assay for human Estrogen Receptor (ERa) (AID 2283827)
Method in brief: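 Trans-activation of exogenous human ERa-Gal4 chimera read in HepG2 as reporter transcript after 24 h exposure; medium included 3 nM 6-alpha-fluorotestosterone and 1.5 nM norgestrel. Quantified by RT-PCR with capillary electrophoresis, positive-direction fitting against DMSO.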

[6] = biological target: Peroxisome proliferator-activated receptor gamma (Homo sapiens) (UniProt P37231); experiment: ATG_hPPARg_XSP2: Attagene TRANS-FACTORIAL Multi-Species (XSP2) HepG2 Assay for human Peroxisome Proliferator-activated Receptor gamma (PPARg) (AID 2283829);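 further: actives raise reporter mRNA above DMSO so AC50 reflects PPARg activation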
Method in brief: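 HepG2 cells transiently transfected with GAL4-UAS reporter units driven by chimeric NR-Gal4 proteins; androgen receptor stimulated with 3 nM 6-alpha-fluorotestosterone and 1.5 nM norgestrel. After 24 h, reporter mRNA quantified by RT-PCR and capillary electrophoresis versus DMSO.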

[7] = biological target: mouse Peroxisome Proliferator-activated Receptor gamma (PPARg), Pparg (gene 19016) (UniProt P37238); experiment: ATG_mPPARg_XSP2: Attagene TRANS-FACTORIAL Multi-Species (XSP2) HepG2 Assay for mouse Peroxisome Proliferator-activated Receptor gamma (PPARg) (AID 2283830);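 further: hits are gains in reporter mRNA above DMSO so AC50 marks activation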
Method in brief: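 Multiplexed TRANS reporter readout: after 24 h chemical exposure of transfected HepG2 cells (with 3 nM 6-alpha-fluorotestosterone, 1.5 nM norgestrel present), RNA reverse-transcribed, amplified, 6-FAM-labelled and resolved by capillary electrophoresis; mouse PPARg-Gal4 induction scored against DMSO.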

[8] = biological target: Nuclear receptor subfamily 1 group I member 2 (Mus musculus) (UniProt O54915); experiment: ATG_mPXR_XSP2: Attagene TRANS-FACTORIAL Multi-Species (XSP1) HepG2 Assay for mouse Pregnane X Receptor (PXR) (AID 2283831)
Method in brief: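 HepG2 cells transiently transfected with GAL4-UAS reporter units expressing chimeric NR-Gal4 proteins; 24 h compound exposure. Reporter mRNA quantified by RT-PCR and capillary electrophoresis fluorescence; gain of signal fitted against DMSO.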

[9] = biological target: zebrafish Thyroid Hormone Receptor alpha (TRa), thraa (gene 30670) (UniProt Q98867); experiment: ATG_zfTRa_XSP2: Attagene TRANS-FACTORIAL Multi-Species (XSP1) HepG2 Assay for zebrafish Thyroid Hormone Receptor alpha (TRa) (AID 2283832);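 further: actives raise zebrafish TRa-Gal4 reporter transcript above DMSO baseline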
Method in brief: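 Multiplexed TRANS reporter format in HepG2; the medium also contained 3 nM 6-alpha-fluorotestosterone and 1.5 nM norgestrel. Reporter mRNA after 24 h read by RT-PCR and capillary electrophoresis, scored as induction over DMSO.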

[10] = system: turtle Thyroid Hormone Receptor, alpha (TRa), gene 101949057; experiment: ATG_trTRa_XSP2: Attagene TRANS-FACTORIAL Multi-Species (XSP1) HepG2 Assay for turtle Thyroid Hormone Receptor, alpha (TRa) (AID 2283834);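 further: hits raise reporter mRNA over the DMSO baseline so AC50 marks activators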
Method in brief: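 HepG2 cells transiently transfected with GAL4-UAS reporter units for chimeric turtle TRa-Gal4; mRNA measured 24 h after dosing by RT-PCR and capillary electrophoresis fluorescence, gain of signal fitted against DMSO.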

[11] = ATG_M_61_XSP2: Attagene TRANS-FACTORIAL Multi-Species (XSP2) HepG2 Assay for M61 Transcription Factor (Internal Marker) (AID 2283835; active means hit-call score of the fitted dose curve at least 0.9, where 1 is the maximum; inactive means score below 0.9;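 further: active means a rise in signal above the DMSO baseline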)
Method in brief: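 Internal background marker, read as RT-PCR/capillary-electrophoresis reporter mRNA 24 h post-dose in transiently transfected HepG2 cells. Androgen receptor stimulated with 3 nM 6-alpha-fluorotestosterone plus 1.5 nM norgestrel; gain of signal versus DMSO analysed.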

[12] = biological target: zebrafish Thyroid Hormone Receptor beta (TRb), thrb (gene 30607) (UniProt Q9PVE4); experiment: ATG_zfTRb_XSP2: Attagene TRANS-FACTORIAL Multi-Species (XSP1) HepG2 Assay for zebrafish Thyroid Hormone Receptor beta (TRb) (AID 2283836)
Method in brief: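 Multiplexed trans-activation in HepG2 cells, 24 h treatment, with reporter mRNA read by RT-PCR and capillary electrophoresis. Gain-of-signal against DMSO.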

[13] = ATG_XTT_Cytotoxicity_XSP2: Cytotoxicity Assessment in the Attagene TRANS-FACTORIAL Multi-Species (XSP2) HepG2 Assay (AID 2283837)
Method in brief: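 XTT-based cell number read-out in human HepG2 liver cells carrying transfected reporter units, measured 24 h after chemical dosing. Activity is signal loss versus DMSO baseline.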

[14] = biological target: human Thyroid hormone Receptor alpha (TRa), THRA (gene 7067) (UniProt P10827); experiment: ATG_hTRa_XSP2: Attagene TRANS-FACTORIAL Multi-Species (XSP2) HepG2 Assay for human Thyroid hormone Receptor alpha (TRa) (AID 2283838)
Method in brief: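 Gain-of-signal in reporter mRNA, relative to DMSO, after 24 h dosing of transfected HepG2; quantitation by RT-PCR fragment analysis on capillary electrophoresis.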

[15] = biological target: frog Thyroid hormone Receptor alpha (TRa), thra-a (gene 397942) (UniProt P15204); experiment: ATG_frTRa_XSP2: Attagene TRANS-FACTORIAL Multi-Species (XSP2) HepG2 Assay for frog Thyroid hormone Receptor alpha (TRa) (AID 2283839);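 on AC50: AC50 reflects induction of frog TRa-driven reporter mRNA above DMSO baseline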
Method in brief: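 HepG2 transiently transfected with multiplexed GAL4-UAS reporters driven by frog TRa-Gal4 chimeras; 24 h chemical exposure. Reporter mRNA quantified by RT-PCR, FAM labelling, HpaI digestion and capillary electrophoresis; gain of signal versus DMSO.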

[16] = system: frog Estrogen Receptor (ER2), gene 100174814; experiment: ATG_frER2_XSP2: Attagene TRANS-FACTORIAL Multi-Species (XSP2) HepG2 Assay for frog Estrogen Receptor (ER2) (AID 2283828)
Method in brief: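 Read-out: reporter transcript levels by RT-PCR with 6-FAM primer extension, HpaI digestion and capillary electrophoresis, scored as induction over DMSO control. Transfected HepG2 carrying Xenopus ER2–GAL4 chimera; compounds incubated 24 h.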

[17] = system: zebrafish Peroxisome Proliferator-activated Receptor gamma (PPARg), gene 557037; experiment: ATG_zfPPARg_XSP2: Attagene TRANS-FACTORIAL Multi-Species (XSP2) HepG2 Assay for zebrafish Peroxisome Proliferator-activated Receptor gamma (PPARg) (AID 2283833);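 further: reporter mRNA from a zebrafish PPARg GAL4 chimera measured by RT-PCR and capillary electrophoresis; actives increase reporter signal over DMSO so AC50 reflects activation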
Method in brief: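 HepG2 cells transiently transfected with multiplexed GAL4-UAS reporter units expressing chimeric NR-Gal4 receptors, dosed 24 h. Reporter mRNA quantified by RT-PCR, fluorescent labelling, HpaI digestion and capillary electrophoresis; gain of signal fitted against DMSO.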

[18] = ATG_M_19_XSP2: Attagene TRANS-FACTORIAL Multi-Species (XSP2) HepG2 Assay for M32 Transcription Factor (Internal Marker) (AID 2283822)
Method in brief: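 Internal background marker in a multi-species nuclear receptor TRANS panel: transfected HepG2 cells exposed 24 h, with 3 nM 6-alpha-fluorotestosterone and 1.5 nM norgestrel present. Readout is RT-PCR of reporter transcripts resolved by capillary electrophoresis, gain-of-signal versus DMSO.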

[19] = system: frog Androgen Receptor (AR), gene 399456; experiment: ATG_frAR_XSP2: Attagene TRANS-FACTORIAL Multi-Species (XSP2) HepG2 Assay for frog Androgen Receptor (AR) (AID 2283824);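 further: reporter mRNA from GAL4-UAS units driven by Xenopus AR-Gal4 chimera; actives raise reporter signal above DMSO so AC50 reflects agonist-like induction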
Method in brief: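 Reporter transcript induction, read by RT-PCR with fluorescent capillary electrophoresis, in human liver HepG2 cells carrying an exogenous Xenopus AR-Gal4 fusion and GAL4-driven reporters; chemical exposure 24 hours, activity scored upward against DMSO controls.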

[20] = system: zebrafish Androgen Receptor (AR), gene 100005148; experiment: ATG_zfAR_XSP2: Attagene TRANS-FACTORIAL Multi-Species (XSP2) HepG2 Assay for zebrafish Androgen Receptor (AR) (AID 2283825);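 further: hits raise reporter mRNA above DMSO so AC50 reflects agonist-type gain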
Method in brief: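 After 24 h compound exposure in medium with 3 nM 6-alpha-fluorotestosterone plus 1.5 nM norgestrel, HepG2 cells carrying zebrafish AR–GAL4 reporter constructs were assessed for reporter mRNA gain by RT-PCR and capillary electrophoresis.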

Measured: AC50

Chain of Peroxisome proliferator-activated receptor gamma (Homo sapiens) (P37231 whole entry, looked up, the tested form may be a part): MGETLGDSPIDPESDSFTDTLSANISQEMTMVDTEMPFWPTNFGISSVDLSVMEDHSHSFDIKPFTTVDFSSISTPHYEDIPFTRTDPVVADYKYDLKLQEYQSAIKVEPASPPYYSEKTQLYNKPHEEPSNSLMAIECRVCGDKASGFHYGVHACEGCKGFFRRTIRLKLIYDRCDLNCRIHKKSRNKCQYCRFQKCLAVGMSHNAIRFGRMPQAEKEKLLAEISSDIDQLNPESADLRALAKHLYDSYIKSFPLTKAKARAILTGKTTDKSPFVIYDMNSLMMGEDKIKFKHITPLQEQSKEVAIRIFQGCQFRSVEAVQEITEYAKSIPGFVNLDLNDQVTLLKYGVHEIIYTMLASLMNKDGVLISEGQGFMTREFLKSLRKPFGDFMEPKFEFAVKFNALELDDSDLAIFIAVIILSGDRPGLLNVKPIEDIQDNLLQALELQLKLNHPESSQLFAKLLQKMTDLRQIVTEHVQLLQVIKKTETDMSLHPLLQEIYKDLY
Chain of zebrafish Thyroid Hormone Receptor beta (TRb), thrb (gene 30607) (Q9PVE4 whole entry, looked up): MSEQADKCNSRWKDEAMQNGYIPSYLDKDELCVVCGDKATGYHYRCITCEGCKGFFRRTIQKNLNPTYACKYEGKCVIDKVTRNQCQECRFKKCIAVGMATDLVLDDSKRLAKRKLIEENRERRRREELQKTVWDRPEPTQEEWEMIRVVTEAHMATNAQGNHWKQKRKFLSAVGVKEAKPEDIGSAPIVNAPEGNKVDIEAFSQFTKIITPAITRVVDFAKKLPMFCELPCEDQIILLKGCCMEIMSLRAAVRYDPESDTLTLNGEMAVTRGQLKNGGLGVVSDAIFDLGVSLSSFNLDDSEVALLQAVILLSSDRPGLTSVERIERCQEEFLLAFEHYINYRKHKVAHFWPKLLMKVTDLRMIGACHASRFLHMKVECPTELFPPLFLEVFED
Chain of frog Thyroid hormone Receptor alpha (TRa), thra-a (gene 397942) (P15204 whole entry, looked up, the tested form may be a part): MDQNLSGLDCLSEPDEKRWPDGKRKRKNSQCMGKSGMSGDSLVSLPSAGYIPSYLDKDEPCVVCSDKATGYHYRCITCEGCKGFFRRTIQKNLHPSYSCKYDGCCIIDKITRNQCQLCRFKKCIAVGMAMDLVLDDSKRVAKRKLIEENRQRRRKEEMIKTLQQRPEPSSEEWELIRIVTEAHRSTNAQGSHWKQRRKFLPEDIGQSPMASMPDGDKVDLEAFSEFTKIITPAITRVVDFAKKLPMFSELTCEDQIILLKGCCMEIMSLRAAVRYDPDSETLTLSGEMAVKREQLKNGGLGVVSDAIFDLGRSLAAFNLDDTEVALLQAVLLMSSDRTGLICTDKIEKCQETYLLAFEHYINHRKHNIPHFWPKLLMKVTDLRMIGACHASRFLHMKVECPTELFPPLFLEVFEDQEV
Chain of Estrogen receptor (Homo sapiens) (P03372 whole entry, looked up, the tested form may be a part): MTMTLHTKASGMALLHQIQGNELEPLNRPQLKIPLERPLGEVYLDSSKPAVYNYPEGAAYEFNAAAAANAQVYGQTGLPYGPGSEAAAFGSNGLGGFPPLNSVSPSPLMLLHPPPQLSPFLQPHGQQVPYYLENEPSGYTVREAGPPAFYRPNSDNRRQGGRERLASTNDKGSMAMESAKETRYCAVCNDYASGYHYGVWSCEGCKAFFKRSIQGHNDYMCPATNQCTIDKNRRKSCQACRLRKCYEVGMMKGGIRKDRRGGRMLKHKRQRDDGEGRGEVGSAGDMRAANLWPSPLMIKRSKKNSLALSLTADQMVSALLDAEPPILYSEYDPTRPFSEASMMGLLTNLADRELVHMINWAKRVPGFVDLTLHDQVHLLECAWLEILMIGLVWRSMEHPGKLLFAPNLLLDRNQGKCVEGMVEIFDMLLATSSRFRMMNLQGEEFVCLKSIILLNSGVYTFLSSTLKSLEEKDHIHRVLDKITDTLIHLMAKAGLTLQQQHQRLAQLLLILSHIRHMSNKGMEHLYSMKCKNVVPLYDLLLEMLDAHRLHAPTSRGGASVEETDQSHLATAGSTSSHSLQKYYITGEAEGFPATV
Chain of Nuclear receptor subfamily 1 group I member 2 (Mus musculus) (O54915 whole entry, looked up, the tested form may be a part): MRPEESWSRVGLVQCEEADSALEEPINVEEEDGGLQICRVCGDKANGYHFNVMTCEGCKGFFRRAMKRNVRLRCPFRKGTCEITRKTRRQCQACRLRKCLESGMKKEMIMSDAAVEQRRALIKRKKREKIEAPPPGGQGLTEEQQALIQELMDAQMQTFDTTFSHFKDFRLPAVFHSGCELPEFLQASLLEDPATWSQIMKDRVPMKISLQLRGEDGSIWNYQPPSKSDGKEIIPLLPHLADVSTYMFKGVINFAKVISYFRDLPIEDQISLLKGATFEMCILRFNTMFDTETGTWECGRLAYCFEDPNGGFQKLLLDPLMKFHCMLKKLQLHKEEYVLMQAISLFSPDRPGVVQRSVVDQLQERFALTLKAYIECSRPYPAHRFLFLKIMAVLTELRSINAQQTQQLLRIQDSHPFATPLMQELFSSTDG
Chain of zebrafish Thyroid Hormone Receptor alpha (TRa), thraa (gene 30670) (Q98867 whole entry, looked up, the tested form may be a part): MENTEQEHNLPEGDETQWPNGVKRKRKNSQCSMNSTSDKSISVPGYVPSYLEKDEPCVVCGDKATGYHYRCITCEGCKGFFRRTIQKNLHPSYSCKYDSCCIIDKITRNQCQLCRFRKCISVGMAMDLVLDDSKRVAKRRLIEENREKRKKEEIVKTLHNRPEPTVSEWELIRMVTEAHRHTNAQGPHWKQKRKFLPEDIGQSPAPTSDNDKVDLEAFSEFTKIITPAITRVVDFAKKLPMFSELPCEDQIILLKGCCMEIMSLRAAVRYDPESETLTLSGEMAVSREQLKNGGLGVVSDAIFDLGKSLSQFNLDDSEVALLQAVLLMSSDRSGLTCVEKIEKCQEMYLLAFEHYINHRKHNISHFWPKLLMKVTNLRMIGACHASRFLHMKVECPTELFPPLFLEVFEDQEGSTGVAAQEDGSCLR
Chain of mouse Peroxisome Proliferator-activated Receptor gamma (PPARg), Pparg (gene 19016) (P37238 whole entry, looked up, the tested form may be a part): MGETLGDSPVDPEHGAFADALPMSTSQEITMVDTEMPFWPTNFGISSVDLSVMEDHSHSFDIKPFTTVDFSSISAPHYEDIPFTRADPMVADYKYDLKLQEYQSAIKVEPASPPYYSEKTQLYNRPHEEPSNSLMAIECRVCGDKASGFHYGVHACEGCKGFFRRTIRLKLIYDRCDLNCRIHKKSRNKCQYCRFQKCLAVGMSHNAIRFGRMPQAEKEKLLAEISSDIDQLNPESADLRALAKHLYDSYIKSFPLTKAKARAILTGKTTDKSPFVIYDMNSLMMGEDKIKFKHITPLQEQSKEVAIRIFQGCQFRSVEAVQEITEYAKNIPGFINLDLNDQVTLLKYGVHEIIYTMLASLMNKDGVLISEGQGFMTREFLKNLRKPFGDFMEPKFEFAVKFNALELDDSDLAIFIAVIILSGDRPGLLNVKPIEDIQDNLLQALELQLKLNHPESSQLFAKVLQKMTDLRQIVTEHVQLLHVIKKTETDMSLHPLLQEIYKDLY
Chain of human Thyroid hormone Receptor alpha (TRa), THRA (gene 7067) (P10827 whole entry, looked up, the tested form may be a part): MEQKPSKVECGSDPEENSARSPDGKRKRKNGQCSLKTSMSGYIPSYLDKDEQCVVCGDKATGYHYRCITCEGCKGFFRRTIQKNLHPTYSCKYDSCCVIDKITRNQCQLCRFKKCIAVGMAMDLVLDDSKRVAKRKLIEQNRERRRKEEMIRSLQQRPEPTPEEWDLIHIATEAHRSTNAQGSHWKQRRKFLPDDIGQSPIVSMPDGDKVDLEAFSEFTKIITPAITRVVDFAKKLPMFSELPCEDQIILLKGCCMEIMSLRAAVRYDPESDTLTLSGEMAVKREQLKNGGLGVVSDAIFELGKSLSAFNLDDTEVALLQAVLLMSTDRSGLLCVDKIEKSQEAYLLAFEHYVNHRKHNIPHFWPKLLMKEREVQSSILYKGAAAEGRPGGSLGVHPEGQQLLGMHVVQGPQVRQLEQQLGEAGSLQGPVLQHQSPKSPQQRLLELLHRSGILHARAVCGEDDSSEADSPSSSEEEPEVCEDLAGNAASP

CC(C)(C)c1ccc(S)cc1
active: [1] 100 µM | [4] 179 µM | [6] 3.68 µM
inactive: [2] | [3] | [5] | [6] | [7] | [8] | [9] | [10] | [11] | [12] | [13] | [14] | [15]

O=c1cc(-c2ccc(O)cc2)oc2cc(O)cc(O)c12
active: [1] 1.1 µM and 677 nM | [3] 767 nM | [4] 1.69 µM and 1.07 µM | [16] 3.85 µM and 215 nM | [6] 27.8 µM and 12.8 µM | [7] 27.5 µM and 16.2 µM | [8] 26.9 µM | [10] 26.7 µM | [14] 6.26 µM | [15] 39.2 µM and 44.6 µM
inactive: [3] | [9] | [17] | [10] | [12] | [13] | [14]

CC/C(=C(\c1ccccc1)c1ccc(OCCN(C)C)cc1)c1ccccc1
inactive: [1] | [3] | [18] | [8] | [9] | [17] | [11] | [12] | [15]

CCCCCCCCOC(=O)c1ccc(O)cc1
active: [1] 11 µM and 3.51 µM | [2] 33.4 µM | [3] 20.9 µM and 2.94 µM | [4] 14.9 µM and 2.94 µM | [19] 33.4 µM | [5] 21.2 µM and 3.19 µM | [16] 9.18 µM and 803 nM | [13] 41.3 µM
inactive: [2] | [20] | [8] | [9] | [17] | [10] | [11] | [12] | [14] | [15]

CCCCCC(=O)O[C@]1(C(C)=O)CC[C@H]2[C@@H]3CCC4=CC(=O)CC[C@]4(C)[C@H]3CC[C@@]21C
active: [1] 172 µM | [4] 7.02 µM | [6] 2.88 µM and 2.34 µM | [7] 7.63 µM and 3.17 µM | [17] 132 µM
inactive: [3] | [16] | [8] | [9] | [11] | [12] | [13]

C#C[C@]1(O)CC[C@H]2[C@@H]3CCc4cc(O)ccc4[C@H]3CC[C@@]21C
active: [1] 4.88e-05 µM | [4] 0.000204 µM | [16] 1.35 nM
inactive: [6] | [9] | [10] | [11] | [12]
